The text below walks through data of the antibiotic and cytotoxicity screens of Wong et al. (2023).

Molecules are shown by their SMILES. The campaign covered roughly 39,000 compounds. About 3,300 (8.5%) were called active. Only a selection was taken, and actives are over-represented in it overall.

For the assay, the system named is HepG2. In words: cytotoxicity call (relative viability < 0.9). Conditions: 10 µM.
Regarding `C[C@@H]1CN([C@@H](C)CO)C(=O)c2cc(NC(=O)Cc3ccccc3)ccc2O[C@@H](C)CCCCO[C@H]1CN(C)Cc1ccc(C(F)(F)F)cc1`, the cytotoxicity call was “inactive”.
`C[C@@H]1CCCCO[C@@H](CN(C)Cc2ccc(Cl)c(Cl)c2)[C@@H](C)CN([C@H](C)CO)C(=O)c2cc(NC(=O)CCC(F)(F)F)ccc2O1`: the cytotoxicity call was “inactive”.
The entry for `CN(C)CC#Cc1ccc([C@@H]2[C@H](CO)N3CCCCN(C(=O)CN(C)C)C[C@@H]23)cc1` is “inactive”; for `C[C@@H]1CN([C@H](C)CO)C(=O)c2cccc(NC(=O)Nc3ccc(C(F)(F)F)cc3)c2O[C@@H]1CN(C)C(=O)Nc1ccccc1` it is “active”; for `C[C@@H]1CN([C@H](C)CO)C(=O)c2cc(C#CCc3ccccc3)cnc2O[C@@H]1CN(C)C(=O)C1CCOCC1` it is “inactive”.
Regarding `Cc1noc(C)c1NC(=O)N(C)C[C@@H]1OCCCC[C@H](C)Oc2ccc(NC(=O)Nc3ccc4c(c3)OCO4)cc2C(=O)N([C@H](C)CO)C[C@@H]1C`, the cytotoxicity call was “inactive”.
For `CSCC[C@H]1NC(=O)NC1=O`, the cytotoxicity call is “inactive”.
The entry for `C[C@H](CO)N1C[C@H](C)[C@H](CN(C)C(=O)Nc2ccc(F)cc2)Oc2c(NS(=O)(=O)c3cn(C)cn3)cccc2C1=O` is “inactive”.
Under `CC(C)NC(=O)Nc1ccc2c(c1)C(=O)N([C@H](C)CO)C[C@H](C)[C@H](CN(C)C(=O)Nc1ccccc1)OCCCC[C@H](C)O2` stands “inactive”; under `Cc1ccc(S(=O)(=O)N(C)C[C@H]2Oc3ccc(N(C)C)cc3CC(=O)N([C@H](C)CO)C[C@H]2C)cc1`, “inactive”; under `CN(C)CCN1C[C@@H]2CN(C(=O)[C@H]3CCOC3)C[C@H]2C1=O`, “inactive”.
In the case of `C[C@H]1CCCCO[C@@H](CN(C)Cc2ccc(C(F)(F)F)cc2)[C@@H](C)CN([C@@H](C)CO)C(=O)c2cc(NS(C)(=O)=O)ccc2O1`, the cytotoxicity call was “inactive”.
As for `O=C1N[C@H](Cc2ccccc2)COC(=O)[C@@H](Cc2ccc(F)cc2)CCC=CC[C@@H]1CC(=O)N(CCO)Cc1ccccc1`, the cytotoxicity call is “inactive”.
Turning to `C[C@H]1CN([C@@H](C)CO)C(=O)c2cccc(NS(=O)(=O)c3ccc(F)cc3)c2O[C@@H]1CN(C)Cc1ccc(Oc2ccccc2)cc1`, the cytotoxicity call was “inactive”.
On to `C[C@@H]1CN([C@@H](C)CO)C(=O)c2cc(NC(=O)Nc3ccc(C(F)(F)F)cc3)ccc2O[C@H]1CN(C)Cc1ccc(C(F)(F)F)cc1`, for which the cytotoxicity call was “active”.
As for `CN1C(=O)c2cc(NC(=O)c3cnccn3)ccc2OC[C@H]2O[C@@H](CC(=O)N[C@H]3CCN(Cc4ccccc4)C3)CC[C@H]21`, the cytotoxicity call was “inactive”.
Take `COCC#Cc1cnc2c(c1)C(=O)N([C@H](C)CO)C[C@H](C)[C@@H](CN(C)C(=O)c1cnccn1)O2`: the cytotoxicity call is “inactive”.
`C[C@@H]1CN([C@@H](C)CO)C(=O)c2cccc(NS(=O)(=O)c3ccccc3)c2O[C@@H]1CN(C)S(=O)(=O)c1ccccc1`: the cytotoxicity call is “inactive”.
Under `O=C(C[C@@H]1CC[C@H]2[C@@H](COC[C@@H](O)CN2S(=O)(=O)c2ccccc2)O1)N[C@@H]1CCN(Cc2ccccc2)C1` stands “inactive”; under `CC[C@@H](C[C@@H](O)[C@@H](C)[C@H]1CC[C@H]2C3=CC(=O)[C@H]4[C@H](C)[C@@H](OC(=O)c5ccccc5)CC[C@]4(C)[C@H]3CC[C@]12C)C(C)C`, “inactive”.
The entry for `CCOC(=O)C(=O)c1csc(NC=O)n1` is “inactive”; for `COc1ccc(NC(=O)N(C)C[C@H]2Oc3c(NS(=O)(=O)c4c(C)noc4C)cccc3C(=O)N([C@@H](C)CO)C[C@H]2C)cc1` it is “inactive”; for `C[C@H]1CN([C@@H](C)CO)C(=O)c2cccc(NC(=O)Nc3ccc(F)cc3)c2O[C@@H]1CN(C)S(=O)(=O)c1cn(C)cn1` it is “active”.
On to `COc1ccc2c3c([nH]c2c1)[C@@H](CO)N(C[C@]13CCN(CC1)Cc1ccc(cc1)F)C(=O)Nc1ccc(cc1)F`, for which the cytotoxicity call is “active”.
The entry for `COc1cccc2c1C(=O)c1c(O)c3c(c(O)c1C2=O)CC(O)(C(=O)CO)CC3OC1CC(N)C(O)C(C)O1` (configuration not stated) [listing 2 of 2 here] is “active”; for `Cc1ccc(S(=O)(=O)Nc2ccc3c(c2)C(=O)N([C@@H](C)CO)C[C@H](C)[C@@H](CN(C)C(=O)Nc2ccccc2)OCCCC[C@H](C)O3)cc1` it is “active”; for `C[C@@H]1CN([C@H](C)CO)C(=O)c2cc(NC(=O)Nc3ccc(C(F)(F)F)cc3)ccc2O[C@@H](C)CCCCO[C@H]1CN(C)Cc1ccc(Cl)c(Cl)c1` it is “inactive”.
Turning to `C[C@H]1CN([C@@H](C)CO)C(=O)c2cc(NC(=O)Nc3ccc(F)cc3)ccc2O[C@H]1CN(C)Cc1ccc(C(=O)Nc2ccccc2N)cc1`, the cytotoxicity call was “inactive”.
For the molecule `COC(=O)c1ccc(Cn2cc(C(=O)NO)nn2)o1`, the cytotoxicity call was “inactive”.
The entry for `O=C(Nc1cccc([N+](=O)[O-])c1)C(=O)NC1CC1` is “inactive”.
On to `COc1ccc(NC(=O)Nc2ccc3c(c2)C(=O)N([C@@H](C)CO)C[C@H](C)[C@H](CN(C)Cc2ccccc2)OCCCC[C@H](C)O3)cc1`, for which the cytotoxicity call was “inactive”.
Take `C[C@H](CO)N1C[C@H](C)[C@@H](CN(C)Cc2ccc(C(F)(F)F)cc2)Oc2c(NC(=O)Nc3ccc(C(F)(F)F)cc3)cccc2C1=O`: the cytotoxicity call was “inactive”.
The entry for `O=C(C[C@@H]1CC=CC[C@H](NC(=O)OCC2c3ccccc3-c3ccccc32)C(=O)O[C@@H](c2ccccc2)CNC1=O)N[C@@H](CO)Cc1ccccc1` is “inactive”; for `Cc1ccc(S(=O)(=O)N2C[C@@H](O)COC[C@H]3O[C@H](CC(=O)NCc4ccc5c(c4)OCO5)CC[C@@H]32)cc1` it is “inactive”; for `C[C@@H]1CCCCO[C@H](CN(C)C(=O)Nc2ccc3c(c2)OCO3)[C@H](C)CN([C@@H](C)CO)C(=O)c2cc(NC(=O)NC3CCCCC3)ccc2O1` it is “inactive”.
With `C[C@@H]1CN([C@@H](C)CO)C(=O)c2cc(NC(=O)Nc3ccccc3)ccc2O[C@@H](C)CCCCO[C@H]1CN(C)S(=O)(=O)c1cccc(F)c1`, the cytotoxicity call was “inactive”.
As for `COc1ccc(S(=O)(=O)Nc2ccc3c(c2)C(=O)N([C@H](C)CO)C[C@H](C)[C@H](CN(C)C(=O)Nc2ccc(F)cc2)OCCCC[C@@H](C)O3)cc1`, the cytotoxicity call was “inactive”.
In the case of `COc1cccc2c1C(=O)c1c(O)c3c(c(O)c1C2=O)CC(O)(C(=O)CO)CC3OC1CC(N)C(O)C(C)O1` (configuration not stated) [listing 1 of 2 here], the cytotoxicity call is “active”.
For `C[C@H]1CCCCO[C@H](CN(C)C(=O)C2CCCCC2)[C@@H](C)CN([C@@H](C)CO)C(=O)c2cc(NC(=O)Nc3ccc(F)cc3)ccc2O1`, the cytotoxicity call is “active”.
On to `Nc1ccccc1S(N)(=O)=O`, for which the cytotoxicity call was “inactive”.
For the molecule `C[C@H]1CCCCO[C@H](CN(C)CC2CCCCC2)[C@@H](C)CN([C@@H](C)CO)C(=O)c2cc(NC(=O)Nc3ccc(F)cc3)ccc2O1`, the cytotoxicity call was “active”.
For `C[C@H](CO)N1C[C@H](C)[C@H](CN(C)C(=O)c2ccncc2)Oc2cc(C#Cc3ccncc3)ccc2S1(=O)=O`, the cytotoxicity call was “active”.
